Measured values reported in PubChem BioAssay (NCI).
The panel holds about 83,000 compounds, 20% with a hit somewhere; the sample as a whole holds those more often.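 Cells were grown in 96-well plates and exposed to the test compound at a single concentration for 48 hours; results are reported as percent growth, with values below 10 considered active.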 Values without a mark were called inactive. Calls of active or inactive are those of the source.

Test system: BT-549 breast
Assay: NCI-60 one-dose screen, 48 h (100 = growth as untreated, 0 = no growth, -100 = all killed)
Settings: 10 µM unless noted

| SMILES | growth |
| --- | --- |
| CC1=C(C(=O)Nc2ccccc2)C(c2cccc3ccccc23)n2c(nc3ccccc32)N1 (stereo not drawn) | -2.15% (active) |
| COc1ccc2nc(NC(=O)c3ccc(N(C)C)cc3)sc2c1 | 58.7% |
| C[C@H]1[C@@H](CC(=O)N[C@@H](Cc2coc3ccccc23)B(O)O)O[C@@H]2OC3(C)CC[C@H]4[C@H](C)CC[C@@H]1[C@@]24O3 | -72.8% (active) |
| Fc1ccc(N2CC(Cn3c(C(F)(F)F)cc4c(Cl)ncnc43)C2)c(F)c1 | -84.5% (active) |
| Cn1cc(-c2cc(N)n3nc(-c4c[nH]c5ccc(F)cc45)cc3n2)c2cc(Br)cnc21 | 92.6% |
| O=C1Nc2ccc(F)cc2/C1=C/C(=O)c1cc2ccccc2oc1=O | 116% |
| O=C(CSc1nc2ccccc2c(=O)[nH]1)NNC(=O)c1ccccc1Cl | 160% |
| CCCCNc1ccc2c3c(cccc13)C(=O)N(NCC(O)COc1ccc3c(C)cc(=O)oc3c1)C2=O (stereo not drawn) | 95.8% |
| COc1cc(CNC(=O)C[C@H](C)CCC=C(C)C)ccc1OCc1cn(-c2ccccc2Cl)nn1 | 28.2% |
| Cc1cccc(-c2ccccc2Oc2ccc3nnc(Cl)n3n2)c1 | 99.8% |
| CCOc1ccccc1[C@H]1C(C(=O)c2ccc(Cl)cc2)C2(N[C@@H]1c1ccccc1)C(=O)Nc1ccccc12 (stereo partly drawn) | -35% (active) |
| CCc1ccccc1-c1nc(CN[C@@H]2C[C@@H]3C[C@H]([C@H]2C)C3(C)C)c(C)o1 | -89.7% (active) |
| COc1cc(C=O)ccc1OC(=O)c1cc(-c2ccc(C)cc2)n(-c2ccc(S(C)(=O)=O)cc2)n1 | 126% |
| COC(=O)c1ccc(-c2c(-c3ccccc3)c(F)c3oc(C(=O)OC)c(N)c3c2-c2ccccc2)cc1 | 95.7% |
| C#CCN(C)CCCOc1ccc(N(C)C(=O)c2cc(C(C)C)c(O)cc2O)cc1Cl | 9.45% (active) |
| COc1c2c(c(Br)c3c1C(CCc1ccccc1)N(C)CC3)OCO2 (stereo not drawn) | 3.17% (active) |
| CN(C(=O)CN1C(=O)/C(=C/c2ccco2)SC1=S)C1CCS(=O)(=O)C1 (stereo not drawn) | 91.3% |
| COc1ccc(-c2nnc3c(/C=C/c4ccc(Br)cc4)nc4ccccc4n23)cc1 | 9.42% (active) |
| CN(C)c1nc(NCCNS(=O)(=O)c2ccc(C3=Nc4c(N)nc(N)nc4NC(c4ccc(Cl)cc4)C3)cc2)nc(N2CCOCC2)n1 (stereo not drawn) | 35.4% |

| SMILES | growth |
| --- | --- |
| CC1=C(C(=O)OCc2ccccc2)C(c2cccc3ccccc23)n2c(nc3ccccc32)N1 (stereo not drawn) | 25% |
| NNc1ncnc2sc3c(c12)CCN(Cc1ccccc1)C3 | 55% |
| c1n[nH]cc1-c1nc2ccc3[nH]ncc3c2c2c1CC1(CC2)COC1 | -7.9% (active) |
| CC[C@]12C=CCN3CC[C@]4(C(=C(C(=O)OC)C1)Nc1cc(OC)c([C@@H]5[C@H]6O[C@H]6[C@@]6(CC)CC(C(=O)OC)=C7Nc8cc(OC)ccc8[C@@]78CCN5[C@@H]68)cc14)[C@@H]32 | 62.8% |
| COc1sc(/C=N/NC(=O)c2[nH]c3ccc(Br)cc3c2-c2ccccc2)cc1Br | -29.1% (active) |
| Cc1nc(Nc2ccccn2)sc1C1=NNC(c2ccccc2F)C1 (stereo not drawn) | 36.1% |
| CN1CCN(c2ccc3c4c(cccc24)C(=O)N(c2cccc(-c4nn(-c5ccccc5)cc4-c4nc5ccccc5s4)c2)C3=O)CC1 | 97.1% |
| Cc1ccc2c(c1)nc(-c1ccccc1)n2CC(=O)N=Nc1c(O)[nH]c2ccc(Cl)cc12 | -72% (active) |
| O=C(N/N=C/c1ccc(Br)o1)c1[nH]c2ccc(Br)cc2c1-c1ccccc1 | -27.8% (active) |
| COc1cc(/C=C/C(=O)c2ccc(S(=O)(=O)NCCNc3nc(N(C)C)nc(N4CCOCC4)n3)cc2)cc(OC)c1OC | -73.3% (active) |
| COc1cc(/C=C/C(=O)c2cnn(-c3cc(=O)[nH]c4ccccc34)c2C)cc(OC)c1OC | -4.19% (active) |
| Cc1ccccc1Nc1nnc(-c2c[nH]c3ccccc23)o1 | 17.7% |
| O=CNc1ccc(-n2cnc3cc(-c4ccc(O)cc4)ccc32)cc1 | 93.3% |
| C#CCN(C)CCCOc1ccc(N(CC)C(=O)c2cc(C(C)C)c(O)cc2O)cc1Cl | -8.72% (active) |
| CCOC(=O)/C(F)=C/C1CC1CCc1ccc(OCC)cc1 (stereo not drawn) | 106% |
| O=C(CSc1nc2c(c(=O)[nH]1)CCCC2)Nc1ccccc1C(=O)O | 117% |
| O=C1CCC(N2C(=O)c3cccc(NCCCCCC(=O)N4CCN(c5ccc6nc7c(nc6c5C(F)(F)F)C(=O)c5ncccc5C7=O)CC4)c3C2=O)C(=O)N1 (stereo not drawn) | -76.8% (active) |
| O=C(c1cc2cc(OCCCN3CCC3)ccc2[nH]1)N1C[C@@H](CCl)c2c1cc(OCc1ccccc1)c1ccccc21 | -48% (active) |
| CC(C)C[C@H](NC(=O)CNC(=O)C[C@H]1O[C@@H]2OC3(C)CC[C@H]4[C@H](C)CC[C@@H]([C@H]1C)[C@@]24O3)B(O)O | -87% (active) |
